# Potency and affinity values are given separately. A number with no mark means an inactive call. A call without a number means that no potency is given here. The source made the active and inactive calls.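 Rule for the calls: active = compounds lowering signal whose fitted half-maximal concentration is at most twice the top tested dose; inconclusive = flat curve with 30 to 70% inhibition, or poor fit; inactive = the rest.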
# Biological target: Dual specificity protein kinase CLK1 (Homo sapiens) (UniProt P49759)
# Sequence (P49759 whole entry, looked up): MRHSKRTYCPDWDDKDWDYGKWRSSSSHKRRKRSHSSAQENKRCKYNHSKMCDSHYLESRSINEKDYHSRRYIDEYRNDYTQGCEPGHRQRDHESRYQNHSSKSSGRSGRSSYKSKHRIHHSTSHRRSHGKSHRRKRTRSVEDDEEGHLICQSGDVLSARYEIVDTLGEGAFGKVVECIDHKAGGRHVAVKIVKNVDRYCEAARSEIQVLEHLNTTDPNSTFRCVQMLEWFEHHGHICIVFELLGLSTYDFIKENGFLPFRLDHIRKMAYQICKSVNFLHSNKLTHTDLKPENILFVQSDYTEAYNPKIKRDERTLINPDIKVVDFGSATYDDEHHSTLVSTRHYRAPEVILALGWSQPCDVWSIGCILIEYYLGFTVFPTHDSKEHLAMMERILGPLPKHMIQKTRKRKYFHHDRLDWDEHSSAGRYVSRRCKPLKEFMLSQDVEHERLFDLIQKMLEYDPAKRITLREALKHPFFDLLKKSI
# Experiment: CLK1 kinase inhibitors, off-target check, dose response, selectivity assay for Dyrk1A inhibitor project, biochemical, cherry-picked samples (AID 588811)
# Conditions: recombinant CLK1, ADP-Glo luminescence, 2 h; series mostly up to 12 µM
Compound,outcome,"activity change, negative = inhibition"
O=C(NCc1ccco1)c1sc2ccccc2c1Cl,inactive,
N#Cc1c(C(F)(F)F)cc(-c2cccc(Cl)c2)[nH]c1=O,inactive,
Clc1ccccc1-c1ccc2ncnc(NCc3ccc4c(c3)OCO4)c2c1,inactive,
COc1cccc(Nc2nc(NCCO)c3ccccc3n2)c1,,-8.29% [at 1.35 µM]
Fc1cccc(Nc2nc(-c3ccncc3)nc3ccccc23)c1,inactive,
COCCNC(=O)c1ccc2c(c1)nc(C)n2-c1cccc(F)c1,inactive,
Clc1ccc(CNc2cc(-c3ccc4c(c3)OCO4)ncn2)cc1,inactive,
Clc1cc(Cl)cc(CNc2cc(-c3ccc4c(c3)OCO4)ncn2)c1,inactive,
Clc1ccc(CNc2nccc(-c3ccc4cn[nH]c4c3)n2)cc1Cl,inactive,
Cc1ccnc(NC(=O)c2cccc(S(=O)(=O)N3CCN(c4ccccc4)CC3)c2)c1,inactive,
COc1cccc(-c2sc3ccccc3c2-c2ccc(OCCN3CCCC3)cc2)c1,inactive,
N#CCSc1nc(Nc2ccc3c(c2)OCO3)c2ccccc2n1,inactive,
CCCC(=O)Nc1nc(-c2ccc3c(c2)OCCO3)cs1,inactive,
COc1ccc2c(Cl)c(C(=O)NCc3ccco3)sc2c1,inactive,
Cc1c(-c2ccnc(NCc3ccc(Cl)cc3)n2)sc(=O)n1C,inactive,
Cc1noc(NS(=O)(=O)c2ccc(NC(=O)c3oc4ccc(F)cc4c3C)cc2)c1C,inactive,
CC(=O)Nc1cccc(NC(=O)c2cc3ccccc3o2)c1,inactive,

# Reference: PubChem BioAssay AID588811 (Broad Institute, 2011)
